Experimental data as given in PubChem BioAssay (NCATS).
Records with an inconclusive call do not appear. Entries that show only a call come without a potency. Active and inactive are the calls of the source. Calls come from the whole dose curve; as a rule, active = well fitted curve in the direction sought with a large enough effect; inconclusive = small, poorly fitted or top-dose-only effect, or another doubt; inactive = no such curve, though single readings can be large; an effect the other way counts as inactive or inconclusive.

Biological target: ATP-dependent 6-phosphofructokinase (Trypanosoma brucei brucei) (UniProt O15648)
Sequence (O15648 whole entry, looked up): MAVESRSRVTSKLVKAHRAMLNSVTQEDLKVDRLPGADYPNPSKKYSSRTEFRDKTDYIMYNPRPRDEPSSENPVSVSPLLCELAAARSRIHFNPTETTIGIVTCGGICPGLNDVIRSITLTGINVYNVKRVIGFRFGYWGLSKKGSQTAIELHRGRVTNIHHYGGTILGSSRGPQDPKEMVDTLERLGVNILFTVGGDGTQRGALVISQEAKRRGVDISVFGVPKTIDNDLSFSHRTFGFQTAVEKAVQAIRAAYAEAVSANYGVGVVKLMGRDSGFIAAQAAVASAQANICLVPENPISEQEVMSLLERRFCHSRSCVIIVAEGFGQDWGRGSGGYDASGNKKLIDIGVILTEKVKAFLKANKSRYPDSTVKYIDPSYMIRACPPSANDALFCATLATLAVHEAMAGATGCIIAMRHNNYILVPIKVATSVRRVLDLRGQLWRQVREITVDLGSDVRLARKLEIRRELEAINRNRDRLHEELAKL
Test: qHTS Validation Assay to Find Inhibitors of T. brucei phosphofructokinase (AID 485368); note: potency is the fitted concentration of half-maximal effect
Conditions: T. brucei PFK enzyme assay, qHTS 7-point titration; series mostly up to 57.5 µM
Method in brief: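 Luminescent ADP detection measures PFK turnover of fructose-6-phosphate (0.5 mM) with ATP (0.1 mM) at pH 8.0. Reaction runs 45 min at room temperature with 1.25 nM enzyme; inhibitors tested as titrations up to 57 uM.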

| SMILES | Potency |
| --- | --- |
| CCN(CC)CCn1c(=O)c(Cc2ccc(OC)cc2)nc2ccccc21 | inactive |
| N[C@@H](Cc1ccc(O)c(O)c1)C(=O)O | 23.9 µM (active) |
| CCCCS(=N)(=O)CCC(N)C(=O)O (configuration not stated) | inactive |
| CC(=O)[C@H]1CC[C@H]2[C@@H]3CCC4=CC(=O)CC[C@]4(C)[C@H]3CC[C@]12C | inactive |
| CCN(CC)CC#CCOC(=O)C(O)(c1ccccc1)C1CCCCC1 (configuration not stated) | inactive |

System: not listed separately
Test: Quantitative high throughput screen for delayed death inhibitors of the malarial parasite plastid, 96 hour incubation (AID 488745); note: nearly all actives have a fitted effect of over 70% in size; note: potency is the fitted concentration of half-maximal effect
Conditions: Plasmodium falciparum growth; series mostly up to 28.7 µM
Method in brief: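 Readout is firefly luciferase luminescence from an integrated reporter in P. falciparum; lower signal marks inhibited growth. Cultures at 2% hematocrit and 0.1% parasitemia were treated with compound across two generations (96 h, 37 C, 5% CO2).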

| SMILES | Potency |
| --- | --- |
| CCN1CCCC1CNC(=O)c1cc(S(N)(=O)=O)ccc1OC (configuration not stated) | inactive |
| COc1cc2ncnc(Nc3cccc(Cl)c3)c2cc1OC | 3.29 µM (active) |
| Nc1nc(N)c2nc(CNc3ccc(C(=O)NC(CCC(=O)O)C(=O)O)cc3)cnc2n1 (configuration not stated) | inactive |
| CC1=C(C(=O)O)N2C(=O)[C@@H](NC(=O)C(N)c3ccccc3)[C@H]2SC1 (some centres not stated) | inactive |
| OCc1ccc(-c2nn(Cc3ccccc3)c3ccccc23)o1 | inactive |
| CCCCS(=N)(=O)CCC(N)C(=O)O (configuration not stated) | inactive |
| NC(=O)c1cccc(N)c1 | inactive |
| CCN(CC)CC#CCOC(=O)C(O)(c1ccccc1)C1CCCCC1 (configuration not stated) | inactive |
| O=C(O)C1CCCN(CCC=C(c2ccccc2)c2ccccc2)C1 (configuration not stated) | inactive |
| Cc1ccc(S(=O)(=O)N[C@@H](Cc2ccccc2)C(=O)CCl)cc1 | inactive |
| CC(C)(C)NC(=O)[C@H]1CC[C@H]2[C@@H]3CC[C@H]4NC(=O)C=C[C@]4(C)[C@H]3CC[C@]12C | inactive |

Biological target: Thioredoxin reductase 1, cytoplasmic (Rattus norvegicus) (UniProt O89049)
Sequence (O89049 whole entry, looked up): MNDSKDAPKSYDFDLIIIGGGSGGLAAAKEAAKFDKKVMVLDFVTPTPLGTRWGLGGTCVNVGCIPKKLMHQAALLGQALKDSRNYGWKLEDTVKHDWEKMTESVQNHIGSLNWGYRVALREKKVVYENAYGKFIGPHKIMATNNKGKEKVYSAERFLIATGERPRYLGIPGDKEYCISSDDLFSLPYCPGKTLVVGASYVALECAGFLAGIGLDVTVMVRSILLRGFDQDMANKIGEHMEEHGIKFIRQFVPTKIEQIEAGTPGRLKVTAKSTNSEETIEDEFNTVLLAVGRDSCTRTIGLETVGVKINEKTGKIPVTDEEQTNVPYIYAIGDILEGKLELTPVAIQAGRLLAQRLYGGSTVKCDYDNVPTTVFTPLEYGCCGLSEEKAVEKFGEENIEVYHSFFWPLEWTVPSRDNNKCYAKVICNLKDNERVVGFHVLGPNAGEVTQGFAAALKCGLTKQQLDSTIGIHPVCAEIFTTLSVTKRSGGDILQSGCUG
Test: qHTS Assay for Substrates of Mammalian Selenoprotein Thioredoxin Reductase 1 (TrxR1) (AID 488772);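 note: a drop in NADPH fluorescence below the no-compound background marks a TrxR1 substrate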
Conditions: purified TrxR1, NADPH consumption substrate assay; series mostly up to 57.1 µM
Method in brief: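 In this dual-purpose format, potential substrates are identified from the first fluorescence read after selenite addition, not from the 8-minute delta. Rat enzyme is preincubated with NADPH and then with compound at ~22 deg C.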

| SMILES | outcome |
| --- | --- |
| CCN1CCCC1CNC(=O)c1cc(S(N)(=O)=O)ccc1OC (configuration not stated) | inactive |
| CCN(CC)CCn1c(=O)c(Cc2ccc(OC)cc2)nc2ccccc21 | inactive |
| COc1cc2ncnc(Nc3cccc(Cl)c3)c2cc1OC | inactive |
| CC(C)NCC(O)c1ccc(NS(C)(=O)=O)cc1 (configuration not stated) | inactive |
| N[C@@H](Cc1ccc(O)c(O)c1)C(=O)O | inactive |
| CC1=C(C(=O)O)N2C(=O)[C@@H](NC(=O)C(N)c3ccccc3)[C@H]2SC1 (some centres not stated) | inactive |
| NC(=O)c1ccc2[nH]ccc2c1 | inactive |
| OCc1ccc(-c2nn(Cc3ccccc3)c3ccccc23)o1 | inactive |
| CCCCS(=N)(=O)CCC(N)C(=O)O (configuration not stated) | inactive |
| CC(=O)[C@H]1CC[C@H]2[C@@H]3CCC4=CC(=O)CC[C@]4(C)[C@H]3CC[C@]12C | inactive |
| NC(=O)c1cccc(N)c1 | inactive |
| CCN(CC)CC#CCOC(=O)C(O)(c1ccccc1)C1CCCCC1 (configuration not stated) | inactive |
| COc1cc2nc(N3CCCN(C)CC3)nc(NC3CCN(Cc4ccccc4)CC3)c2cc1OC | inactive |
| O=C(O)C1CCCN(CCC=C(c2ccccc2)c2ccccc2)C1 (configuration not stated) | inactive |
| CC1CC2C3CCC4=CC(=O)C=C[C@]4(C)[C@@]3(F)[C@@H](O)C[C@]2(C)[C@@]1(O)C(=O)CO (some centres not stated) | inactive |
| Cc1ccc(S(=O)(=O)N[C@@H](Cc2ccccc2)C(=O)CCl)cc1 | inactive |
